Results reported in the supplement of paper PMC10338343.
± gives the standard deviation.

Experiments:
[1] = test system: MILI (PIWIL2) piRISC loaded with L1MC piRNA (26 nt); assay: pre-steady-state target cleavage rate (min^-1); guide: L1MC piRNA 5'p-UAACUAAAUACUAUGCAAGCUGUAGG; higher = faster piRNA-guided slicing of the target;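 further: 1 nM active piRISC with 0.1 nM target library at 33 °C single turnover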
Method in brief: (§1)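 The pre-steady-state cleavage rate was derived from a burst-and-steady-state fit of Cleave-'n-Seq data. For these assays, 1 nM active affinity-purified piRISC loaded with a single synthetic guide was mixed with […] a transcribed, DNA-blocked target RNA library in HEPES–potassium acetate buffer at 33 °C, with or without 500 nM GTSF1 partner protein, for 0–8 or 0–960 min. Sequencing counts of uncleaved targets were normalised to depth and to weakly complementary targets, and k3 was capped at 0.0001 min^-1 after three trials were pooled.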

[2] = test system: EfPiwi piRISC loaded with L1MC piRNA (26 nt); assay: pre-steady-state target cleavage rate (min^-1); auxiliary factor: 500 nM Ephydatia muelleri Gtsf1; guide: L1MC piRNA 5'p-UAACUAAAUACUAUGCAAGCUGUAGG; MIWI and MILI are mouse PIWI proteins and EfPiwi is from a freshwater sponge; tags in brackets are library labels; higher = faster piRNA-guided slicing of the target
Method in brief: as §1

[3] = auxiliary factor: 500 nM mouse GTSF1
[4] = auxiliary factor: none (no GTSF1)

Row | Sequence | pre-steady-state target cleavage rate [1, 3] | pre-steady-state target cleavage rate [1, 4] | pre-steady-state target cleavage rate [2]
1 | UCCUGGUACAGCUUGCUUAGUAUUUAGUAA | 0.244 ± 0.03 | 0.00308 ± 0.0025 | 0.00376 ± 0.0023
2 | UCCUGAUACAGCUUGCAUAGUAUUUAGUUA | 0.269 ± 0.02 | 0.00917 ± 0.0027 | 0.0427 ± 0.014
3 | UCCUGGUACAGCUUCGAUAGUAUUUAGUUA | 0.187 ± 0.025 | 0.00848 ± 0.0025 | 0.00411 ± 0.0026
4 | UCCUCCUAGAGCUUGCAUAGUAUUUAGUAA | 0.201 ± 0.021 | 0.00313 ± 0.0024 | 0.00608 ± 0.0021
5 | UCCUCCUACAGCAUGCAAAGUAUUUAGUUA | 0.161 ± 0.015 | 0.00732 ± 0.0021 | 0.0492 ± 0.017
6 | UCCUGGAUGAGCUUGCUUAGUAAUUAGUUA | 0.191 ± 0.019 | 0.00839 ± 0.0025 | 0.00425 ± 0.0027
7 | UCCUGCUACAGCUAGCAUAGUAUUUAGUUA | 0.354 ± 0.027 | 0.00624 ± 0.0029 | 0.0287 ± 0.0081
8 | UCCUGGAUGAGCUUGCAUAGUAUUUUAGUUA | 0.163 ± 0.019 | 0.00807 ± 0.0028 | 0.00631 ± 0.0035
9 | UCCUGGAUGAGCUUGCAUAGUAUUUCAGUUA | 0.207 ± 0.048 | 0.00415 ± 0.0028 | 0.00264 ± 0.0023
10 | UCCUGGAACAGCUUGAAUAGUAUUUAGUUA | 0.243 ± 0.023 | 0.00657 ± 0.0025 | 0.0656 ± 0.017
11 | UCCUGGAUCUGCUUGCAUAGUAAUUAGUUA | 0.2 ± 0.017 | 0.00416 ± 0.0027 | 0.0152 ± 0.005
12 | UCCUCCUACAGCUUGCAUAGUGAUUUAGUUA | 0.0192 ± 0.0061 | 0.00528 ± 0.0024 | 0.00415 ± 0.0025
13 | UCCUCGUAGAGCUUGCAUAGUAUUUAGUUA | 0.266 ± 0.012 | 0.00554 ± 0.0023 | 0.0385 ± 0.0086
14 | UCCUGCUACAGCAUGCAUAGUAUAUAGUUA | 0.284 ± 0.03 | 0.0054 ± 0.0024 | 0.00599 ± 0.0029
15 | UCCUGCUACAGCUUGCAAUGUAUUUAGUUA | 0.0986 ± 0.014 | 0.00809 ± 0.002 | 0.00312 ± 0.0024
16 | UCCUGCUACAGCUUGCAUAGUAUAUAGUUA | 0.227 ± 0.029 | 0.00382 ± 0.0029 | 0.00448 ± 0.0019
17 | UCCUGGAUGUGCUUGCAUAGUAUUUAGUUU [g2:g20:cont:t1U] | 0.158 ± 0.016 | 0.0103 ± 0.0037 | 0.052 ± 0.017
18 | UCCUCCUACAGCAUGCAUAGUAUUAAGUUA | 0.2 ± 0.023 | 0.00348 ± 0.0026 | 0.00654 ± 0.0033
19 | UCCUGGAUGAGCUUGCAUAGUAUUUAGUUG [g2:g21:cont:t1G] | 0.186 ± 0.019 | 0.00606 ± 0.0029 | 0.0161 ± 0.0043
20 | UCCUGGAACAGCUUGCAUAGUAUUUAGUGA | 0.229 ± 0.027 | 0.00433 ± 0.0025 | 0.00437 ± 0.002
21 | UCCUGGAUGUGCUUGCAUAGUAGUUAGUUA | 0.0647 ± 0.01 | 0.0055 ± 0.0027 | 0.0116 ± 0.0041
22 | UCCUGCUACAGGUUGCAUAGUAUUUUGUUA | 0.165 ± 0.028 | 0.00477 ± 0.0031 | 0.0057 ± 0.0026
23 | UCCUGCUACAGCUUGCAGAGUAUUUAGUUA | 0.27 ± 0.028 | 0.00514 ± 0.002 | 0.006 ± 0.0022
24 | UCCUGGAUCAGCUUGCAUAGUAUGUUAGUUA | 0.199 ± 0.017 | 0.00633 ± 0.0025 | 0.031 ± 0.0087
25 | UCCUGCCACAGCUUGCAUAGUAUUUAGUUA | 0.331 ± 0.025 | 0.0105 ± 0.003 | 0.0631 ± 0.017

Row | Sequence | pre-steady-state target cleavage rate [1, 3] | pre-steady-state target cleavage rate [1, 4] | pre-steady-state target cleavage rate [2]
26 | UCCUGGAUGUGCUUGCAUAGUAUUUAGUUC [g2:g20:cont:t1C] | 0.12 ± 0.013 | 0.00589 ± 0.0026 | 0.0175 ± 0.0048
27 | UCCUGGAUCAGCUAUGCAUAGUAUUUAGUUA | 0.281 ± 0.019 | 0.0057 ± 0.0026 | 0.106 ± 0.02
28 | UCCUGGAUCAGCUUGCAUAGUAGUUAGUUA | 0.201 ± 0.016 | 0.00826 ± 0.0022 | 0.0207 ± 0.0049
29 | UCCUCCUACUGCUUGCAUACUAUUUAGUUA | 0.0694 ± 0.011 | 0.00355 ± 0.0019 | 0.0106 ± 0.0044
30 | UCCUGCUACAGCAUGCAUAGUAUUUUGUUA | 0.167 ± 0.029 | 0.00333 ± 0.0032 | 0.00422 ± 0.002
31 | UCCUGGAACUGCUUGCAUAGUAUUUAGUAA | 0.171 ± 0.015 | 0.00419 ± 0.0025 | 0.00308 ± 0.0023
32 | UCCUCCUACACCUAGCAUAGUAUUUAGUUA | 0.205 ± 0.027 | 0.0056 ± 0.0018 | 0.00718 ± 0.0027
33 | UCCUGCUACCAGCUUGCAUAGUAUUUAGUUA | 0.24 ± 0.019 | 0.0115 ± 0.0033 | 0.0199 ± 0.0059
34 | UCCUGGAAUAGCUUGCAUAGUAUUUAGUUA | 0.221 ± 0.015 | 0.0149 ± 0.0032 | 0.0137 ± 0.0037
35 | UCCUGGAUGUCCGUUGCAUAGUAUUUAGUUA | 0.0604 ± 0.018 | 0.008 ± 0.0033 | 0.00412 ± 0.0033
36 | UCCUGGAACAGCUUGCAUAGUAUUUAGUAUA | 0.273 ± 0.027 | 0.00406 ± 0.0038 | 0.00935 ± 0.005
37 | UCCUGGAUGUGCUUGCAUAGUAUUUAGUA | 0.111 ± 0.019 | 0.00483 ± 0.0024 | 0.00405 ± 0.002
38 | UCCUGGACCAGCUUGCAUAGUAUUUAGUUA | 0.246 ± 0.02 | 0.00604 ± 0.0027 | 0.159 ± 0.037
39 | UCCUGCUAUCAGCUUGCAUAGUAUUUAGUUA | 0.268 ± 0.022 | 0.00819 ± 0.0029 | 0.0613 ± 0.015
40 | UCCUGGUACAGCUUAGCAUAGUAUUUAGUUA | 0.296 ± 0.018 | 0.0164 ± 0.0045 | 0.0188 ± 0.0058
41 | UCCUGGAUGUCCCUGCAUAGUAUUUAGUUA | 0.085 ± 0.014 | 0.00467 ± 0.0023 | 0.00326 ± 0.0026
42 | UCCUGGAUCACCAUGCAUAGUAUUUAGUUA | 0.14 ± 0.019 | 0.00489 ± 0.0025 | 0.013 ± 0.0061
43 | UCCUGCUACUAGCUUGCAUAGUAUUUAGUUA | 0.176 ± 0.022 | 0.0074 ± 0.0023 | 0.00699 ± 0.0025
44 | UCCUCCAUGAGCUUGCAUAGUAUUUAGUUA | 0.279 ± 0.016 | 0.00711 ± 0.0021 | 0.0146 ± 0.004
45 | UCCUGGUACAGUUGCAUAGUAUUUAGUUA | 0.227 ± 0.023 | 0.0115 ± 0.003 | 0.0124 ± 0.0051
46 | UCCUCCUACAGCUAGCAUAGUAAUUAGUUA | 0.159 ± 0.022 | 0.00372 ± 0.0022 | 0.00535 ± 0.002
47 | UCCUGGUACAGCUUGCAUAGUAUUUAGAUA | 0.149 ± 0.033 | 0.00493 ± 0.0028 | 0.00705 ± 0.0034
48 | UCCUGGAUCAGCAUGCAUACUAUUUAGUUA | 0.0724 ± 0.0079 | 0.00491 ± 0.0019 | 0.00409 ± 0.0018
49 | UCCUGGUACAGCUUGCAUAGUAUAAAGUUA | 0.193 ± 0.046 | 0.00524 ± 0.0029 | 0.00482 ± 0.0022
50 | UCCUCCUACAGCUUGCUUAGUAUAUAGUUA | 0.271 ± 0.024 | 0.00356 ± 0.0021 | 0.0127 ± 0.0069
